Experimental data published in article PMC7862700, “An all-to-all approach to the identification of sequence-specific readers for epigenetic DNA modifications on cytosine”.

Tests used:
Test in all cases: DAPPL (digital affinity profiling via proximity ligation, sequencing); 10 mM Tris-HCl pH 7.5, 50 mM NaCl, 1 mM DTT, 4% glycerol, room temperature, 30 min; GST-TFs on glutathione beads, 16-mer random dsDNA library, 0.1% formaldehyde crosslink after washing; high values mean tight binding
FEV = biological target: T1, FEV (Homo sapiens, UniProt Q99581 1-238); conditions: protein: recombinant; tags: N-terminal GST; dsDNA, one strand shown
T1 sequence: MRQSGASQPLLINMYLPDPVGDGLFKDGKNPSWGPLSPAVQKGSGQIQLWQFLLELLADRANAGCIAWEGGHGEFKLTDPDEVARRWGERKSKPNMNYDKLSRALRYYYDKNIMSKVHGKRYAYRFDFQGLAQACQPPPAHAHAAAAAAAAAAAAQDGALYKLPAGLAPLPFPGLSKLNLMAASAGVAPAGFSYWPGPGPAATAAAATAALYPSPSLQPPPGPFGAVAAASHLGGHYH
Method in brief: (§1)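 In yeast, human transcription factors were expressed with a GST fusion, then pulled down on glutathione beads and given DNA barcodes. Pooled with a tag-only sample, they were exposed to 200 nmole of a 16-mer random double-stranded DNA library (Tris/NaCl/DTT/glycerol buffer, room temperature, 30 min), washed, crosslinked with 0.1% formaldehyde, proximity-ligated using BsaI/T4 ligase for 1 h at 37 °C, PCR-amplified and read on an Illumina NextSeq500. Each hexamer's frequency of reads for a factor, divided by the matching frequency for the tag-only sample, gives the binding signal.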

ETV5 = ETV5 (Homo sapiens, UniProt P41161 1-510); conditions: protein: recombinant; tags: N-terminal GST; dsDNA, one strand shown
Method in brief: as §1

HSF1 = HSF1 (Homo sapiens, UniProt Q00613 1-529); conditions: protein: recombinant; tags: N-terminal GST; chain copies: 3; dsDNA, one strand shown
Method in brief: as §1

SPIC = biological target: T2, SPIC (Homo sapiens, UniProt Q8N5J4 1-248); conditions: protein: recombinant; tags: N-terminal GST; dsDNA, one strand shown
T2 sequence: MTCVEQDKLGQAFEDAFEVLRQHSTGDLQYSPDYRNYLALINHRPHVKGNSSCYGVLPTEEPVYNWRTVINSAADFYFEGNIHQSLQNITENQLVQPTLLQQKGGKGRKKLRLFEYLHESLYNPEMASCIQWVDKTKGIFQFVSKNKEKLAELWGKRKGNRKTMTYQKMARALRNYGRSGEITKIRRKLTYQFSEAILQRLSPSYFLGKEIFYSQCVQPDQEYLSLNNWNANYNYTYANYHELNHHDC
Method in brief: as §1

ELF4 = ELF4 (Homo sapiens, UniProt Q99607 1-663); conditions: protein: recombinant; tags: N-terminal GST; dsDNA, one strand shown
Method in brief: as §1

ELK4 = biological target: T3, ELK4 (Homo sapiens, UniProt P28324-2 1-405); conditions: protein: recombinant; tags: N-terminal GST; dsDNA, one strand shown
T3 sequence: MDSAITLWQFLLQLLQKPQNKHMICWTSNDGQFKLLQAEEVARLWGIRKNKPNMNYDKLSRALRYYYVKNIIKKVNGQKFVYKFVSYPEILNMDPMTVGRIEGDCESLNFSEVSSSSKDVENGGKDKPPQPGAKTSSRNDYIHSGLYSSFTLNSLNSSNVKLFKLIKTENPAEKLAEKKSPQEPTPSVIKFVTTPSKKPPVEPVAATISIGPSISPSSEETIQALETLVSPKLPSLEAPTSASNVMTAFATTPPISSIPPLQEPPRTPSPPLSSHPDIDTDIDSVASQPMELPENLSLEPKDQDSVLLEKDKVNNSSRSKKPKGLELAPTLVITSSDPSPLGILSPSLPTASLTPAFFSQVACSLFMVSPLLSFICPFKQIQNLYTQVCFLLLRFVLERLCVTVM
Method in brief: as §1

ETV2 = biological target: T4, ETV2 (Homo sapiens, UniProt O00321 1-342); conditions: protein: recombinant; tags: N-terminal GST; dsDNA, one strand shown
T4 sequence: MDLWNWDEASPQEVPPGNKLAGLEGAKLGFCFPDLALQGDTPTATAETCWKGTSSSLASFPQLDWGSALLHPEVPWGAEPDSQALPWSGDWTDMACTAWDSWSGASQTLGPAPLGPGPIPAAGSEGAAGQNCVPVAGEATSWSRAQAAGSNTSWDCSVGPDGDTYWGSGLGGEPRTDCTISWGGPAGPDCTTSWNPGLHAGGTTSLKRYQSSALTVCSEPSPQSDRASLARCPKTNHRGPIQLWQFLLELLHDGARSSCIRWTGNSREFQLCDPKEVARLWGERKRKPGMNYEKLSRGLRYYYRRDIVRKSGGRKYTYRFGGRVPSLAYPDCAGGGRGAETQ
Method in brief: as §1

ELF3 = biological target: T5, ELF3 (Homo sapiens, UniProt P78545 1-371); conditions: protein: recombinant; tags: N-terminal GST; dsDNA, one strand shown
T5 sequence: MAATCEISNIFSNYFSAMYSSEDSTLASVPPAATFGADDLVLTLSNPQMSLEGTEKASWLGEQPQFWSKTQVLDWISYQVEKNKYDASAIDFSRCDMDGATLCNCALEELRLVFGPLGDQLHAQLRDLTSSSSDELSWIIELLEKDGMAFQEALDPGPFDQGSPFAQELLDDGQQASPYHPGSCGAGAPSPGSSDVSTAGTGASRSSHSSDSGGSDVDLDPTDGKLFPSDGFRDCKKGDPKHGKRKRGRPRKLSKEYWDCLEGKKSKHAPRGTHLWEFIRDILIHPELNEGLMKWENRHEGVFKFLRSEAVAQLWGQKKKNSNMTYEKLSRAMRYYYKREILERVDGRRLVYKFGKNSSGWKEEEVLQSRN
Method in brief: as §1

CRX = CRX (Homo sapiens, UniProt O43186 1-299); conditions: protein: recombinant; tags: N-terminal GST; dsDNA, one strand shown
Method in brief: as §1

ETV1 = ETV1 (Homo sapiens, UniProt P50549 1-477); conditions: protein: recombinant; tags: N-terminal GST; dsDNA, one strand shown
Method in brief: as §1

ERF = biological target: T6, ERF (Homo sapiens, UniProt P50548 1-548); conditions: protein: recombinant; tags: N-terminal GST; dsDNA, one strand shown
T6 sequence: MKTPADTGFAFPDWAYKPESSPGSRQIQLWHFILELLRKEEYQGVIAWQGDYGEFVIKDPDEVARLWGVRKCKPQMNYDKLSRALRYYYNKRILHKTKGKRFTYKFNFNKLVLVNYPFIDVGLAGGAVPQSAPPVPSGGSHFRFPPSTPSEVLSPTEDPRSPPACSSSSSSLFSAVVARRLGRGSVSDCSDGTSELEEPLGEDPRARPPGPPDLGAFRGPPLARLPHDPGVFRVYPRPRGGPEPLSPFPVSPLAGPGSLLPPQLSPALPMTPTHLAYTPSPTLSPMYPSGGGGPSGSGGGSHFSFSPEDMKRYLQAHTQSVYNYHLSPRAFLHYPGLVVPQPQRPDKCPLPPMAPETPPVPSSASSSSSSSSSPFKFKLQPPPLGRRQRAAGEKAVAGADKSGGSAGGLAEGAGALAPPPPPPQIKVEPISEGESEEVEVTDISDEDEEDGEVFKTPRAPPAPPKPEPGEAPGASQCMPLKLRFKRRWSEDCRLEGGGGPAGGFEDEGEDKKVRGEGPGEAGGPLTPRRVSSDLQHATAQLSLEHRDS
Method in brief: as §1

ETV3L = biological target: T7, ETV3L (Homo sapiens, UniProt Q6ZN32 1-361); conditions: protein: recombinant; tags: N-terminal GST; dsDNA, one strand shown
T7 sequence: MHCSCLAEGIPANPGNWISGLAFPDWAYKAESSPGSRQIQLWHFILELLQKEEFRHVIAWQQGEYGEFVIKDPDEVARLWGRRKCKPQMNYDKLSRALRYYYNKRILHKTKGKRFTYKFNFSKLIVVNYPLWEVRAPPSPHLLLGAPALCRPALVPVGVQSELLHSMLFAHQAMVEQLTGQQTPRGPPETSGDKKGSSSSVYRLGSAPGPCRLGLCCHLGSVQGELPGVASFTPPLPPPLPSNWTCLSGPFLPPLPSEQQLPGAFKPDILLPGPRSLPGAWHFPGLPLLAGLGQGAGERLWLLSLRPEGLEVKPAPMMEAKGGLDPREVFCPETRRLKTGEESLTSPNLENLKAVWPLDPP
Method in brief: as §1

ETS2 = biological target: T8, ETS2 (Homo sapiens, UniProt P15036 1-469); conditions: protein: recombinant; tags: N-terminal GST; dsDNA, one strand shown
T8 sequence: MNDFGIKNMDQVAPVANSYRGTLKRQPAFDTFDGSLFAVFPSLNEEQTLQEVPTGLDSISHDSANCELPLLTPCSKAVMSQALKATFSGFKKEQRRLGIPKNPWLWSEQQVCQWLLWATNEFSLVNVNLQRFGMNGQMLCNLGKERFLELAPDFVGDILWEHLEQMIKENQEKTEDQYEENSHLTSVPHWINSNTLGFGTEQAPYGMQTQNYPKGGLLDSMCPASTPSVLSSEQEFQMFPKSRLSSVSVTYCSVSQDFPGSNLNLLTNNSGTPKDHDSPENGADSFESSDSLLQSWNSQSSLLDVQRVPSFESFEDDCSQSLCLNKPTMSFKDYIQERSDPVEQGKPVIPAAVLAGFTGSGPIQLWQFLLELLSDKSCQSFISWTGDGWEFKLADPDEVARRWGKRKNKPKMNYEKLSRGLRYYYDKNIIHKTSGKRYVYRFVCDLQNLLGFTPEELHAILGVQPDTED
Method in brief: as §1

SPDEF = biological target: T9, SPDEF (Homo sapiens, UniProt O95238 1-335); conditions: protein: recombinant; tags: N-terminal GST; dsDNA, one strand shown
T9 sequence: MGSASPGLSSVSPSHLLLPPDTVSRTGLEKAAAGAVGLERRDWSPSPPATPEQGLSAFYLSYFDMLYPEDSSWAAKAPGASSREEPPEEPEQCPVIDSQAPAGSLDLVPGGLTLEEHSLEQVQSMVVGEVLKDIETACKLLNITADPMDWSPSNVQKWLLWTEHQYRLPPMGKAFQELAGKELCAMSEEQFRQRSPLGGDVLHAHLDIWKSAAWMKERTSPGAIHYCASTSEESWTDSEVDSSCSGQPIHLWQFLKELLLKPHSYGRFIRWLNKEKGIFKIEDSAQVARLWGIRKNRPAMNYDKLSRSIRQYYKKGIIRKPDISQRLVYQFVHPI
Method in brief: as §1

ETV7 = biological target: T10, ETV7 (Homo sapiens, UniProt Q9Y603 1-341); conditions: protein: recombinant; tags: N-terminal GST; dsDNA, one strand shown
T10 sequence: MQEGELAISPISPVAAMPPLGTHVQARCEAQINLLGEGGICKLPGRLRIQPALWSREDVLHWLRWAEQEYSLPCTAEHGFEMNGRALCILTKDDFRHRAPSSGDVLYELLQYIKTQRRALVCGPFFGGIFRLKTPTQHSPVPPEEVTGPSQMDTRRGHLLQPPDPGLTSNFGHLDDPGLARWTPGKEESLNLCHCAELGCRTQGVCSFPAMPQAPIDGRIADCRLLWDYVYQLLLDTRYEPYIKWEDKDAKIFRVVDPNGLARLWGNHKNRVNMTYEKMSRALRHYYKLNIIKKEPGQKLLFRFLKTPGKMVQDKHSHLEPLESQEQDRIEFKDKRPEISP
Method in brief: as §1

ELF5 = biological target: T11, ELF5 (Homo sapiens, UniProt Q9UKW6-2 1-255); conditions: protein: recombinant; tags: N-terminal GST; dsDNA, one strand shown
T11 sequence: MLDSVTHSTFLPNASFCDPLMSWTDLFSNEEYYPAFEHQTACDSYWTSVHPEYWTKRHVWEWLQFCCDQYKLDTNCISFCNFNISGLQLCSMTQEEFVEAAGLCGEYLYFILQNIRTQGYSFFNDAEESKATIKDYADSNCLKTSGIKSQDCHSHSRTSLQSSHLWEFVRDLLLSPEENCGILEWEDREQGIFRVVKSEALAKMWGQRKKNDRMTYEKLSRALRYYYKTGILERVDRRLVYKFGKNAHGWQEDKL
Method in brief: as §1

ETV3 = biological target: T12, ETV3 (Homo sapiens, UniProt P41162-2 1-143); conditions: protein: recombinant; tags: N-terminal GST; dsDNA, one strand shown
T12 sequence: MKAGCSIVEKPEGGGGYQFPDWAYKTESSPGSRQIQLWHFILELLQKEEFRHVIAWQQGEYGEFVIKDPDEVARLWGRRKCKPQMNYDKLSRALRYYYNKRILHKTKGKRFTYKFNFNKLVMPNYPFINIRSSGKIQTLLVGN
Method in brief: as §1

ETV6 = ETV6 (Homo sapiens, UniProt P41212 1-452); conditions: protein: recombinant; tags: N-terminal GST; dsDNA, one strand shown
Method in brief: as §1

Chain of HSF1 (Q00613 whole entry): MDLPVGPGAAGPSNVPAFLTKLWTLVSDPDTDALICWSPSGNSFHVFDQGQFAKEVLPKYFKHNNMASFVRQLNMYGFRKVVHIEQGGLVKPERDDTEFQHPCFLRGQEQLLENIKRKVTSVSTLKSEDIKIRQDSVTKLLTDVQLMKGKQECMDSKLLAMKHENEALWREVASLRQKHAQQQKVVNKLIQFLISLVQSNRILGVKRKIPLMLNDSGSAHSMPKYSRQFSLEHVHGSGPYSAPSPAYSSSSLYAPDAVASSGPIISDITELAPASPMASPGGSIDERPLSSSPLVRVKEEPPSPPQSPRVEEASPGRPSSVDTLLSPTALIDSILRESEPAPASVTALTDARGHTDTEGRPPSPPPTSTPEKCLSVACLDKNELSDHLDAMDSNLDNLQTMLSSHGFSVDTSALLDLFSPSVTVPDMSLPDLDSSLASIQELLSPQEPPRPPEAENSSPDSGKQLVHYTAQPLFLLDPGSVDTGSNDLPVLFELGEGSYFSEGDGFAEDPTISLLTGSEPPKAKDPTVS
Chain of ETV5 (P41161 whole entry): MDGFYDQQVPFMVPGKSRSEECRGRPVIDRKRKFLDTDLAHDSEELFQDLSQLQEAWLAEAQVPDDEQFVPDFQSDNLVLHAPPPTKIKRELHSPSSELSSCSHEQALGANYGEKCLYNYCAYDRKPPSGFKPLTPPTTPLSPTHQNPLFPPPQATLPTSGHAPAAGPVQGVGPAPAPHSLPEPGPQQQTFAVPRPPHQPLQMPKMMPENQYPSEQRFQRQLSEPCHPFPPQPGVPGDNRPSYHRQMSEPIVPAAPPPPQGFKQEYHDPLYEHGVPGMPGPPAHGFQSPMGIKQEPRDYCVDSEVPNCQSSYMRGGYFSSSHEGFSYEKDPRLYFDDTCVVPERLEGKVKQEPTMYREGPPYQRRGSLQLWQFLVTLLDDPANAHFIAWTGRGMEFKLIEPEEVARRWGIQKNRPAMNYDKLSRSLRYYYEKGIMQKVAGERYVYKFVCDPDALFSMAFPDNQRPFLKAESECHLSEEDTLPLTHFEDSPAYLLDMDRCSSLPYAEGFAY
Chain of ETV1 (P50549 whole entry): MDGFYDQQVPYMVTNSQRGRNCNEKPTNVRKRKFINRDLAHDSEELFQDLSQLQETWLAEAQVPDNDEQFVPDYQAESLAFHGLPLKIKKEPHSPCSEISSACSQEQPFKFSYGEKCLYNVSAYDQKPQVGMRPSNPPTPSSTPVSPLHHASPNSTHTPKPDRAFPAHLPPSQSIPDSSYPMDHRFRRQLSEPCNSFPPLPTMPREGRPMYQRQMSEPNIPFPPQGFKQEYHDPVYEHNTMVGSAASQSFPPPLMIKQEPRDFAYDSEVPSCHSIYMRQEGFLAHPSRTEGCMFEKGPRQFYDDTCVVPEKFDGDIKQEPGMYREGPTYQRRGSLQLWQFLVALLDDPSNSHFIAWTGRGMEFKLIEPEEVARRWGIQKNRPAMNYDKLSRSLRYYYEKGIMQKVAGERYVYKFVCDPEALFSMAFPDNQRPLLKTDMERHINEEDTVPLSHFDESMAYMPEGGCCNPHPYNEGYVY
Chain of CRX (O43186 whole entry): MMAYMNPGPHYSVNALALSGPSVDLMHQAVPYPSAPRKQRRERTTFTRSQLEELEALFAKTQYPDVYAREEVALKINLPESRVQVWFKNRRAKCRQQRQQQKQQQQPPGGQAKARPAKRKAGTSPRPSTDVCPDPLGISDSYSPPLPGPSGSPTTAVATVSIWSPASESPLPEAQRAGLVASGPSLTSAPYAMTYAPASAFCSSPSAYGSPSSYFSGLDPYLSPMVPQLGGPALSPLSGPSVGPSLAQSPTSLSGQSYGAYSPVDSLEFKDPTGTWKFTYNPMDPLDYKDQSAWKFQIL
Chain of ELF4 (Q99607 whole entry): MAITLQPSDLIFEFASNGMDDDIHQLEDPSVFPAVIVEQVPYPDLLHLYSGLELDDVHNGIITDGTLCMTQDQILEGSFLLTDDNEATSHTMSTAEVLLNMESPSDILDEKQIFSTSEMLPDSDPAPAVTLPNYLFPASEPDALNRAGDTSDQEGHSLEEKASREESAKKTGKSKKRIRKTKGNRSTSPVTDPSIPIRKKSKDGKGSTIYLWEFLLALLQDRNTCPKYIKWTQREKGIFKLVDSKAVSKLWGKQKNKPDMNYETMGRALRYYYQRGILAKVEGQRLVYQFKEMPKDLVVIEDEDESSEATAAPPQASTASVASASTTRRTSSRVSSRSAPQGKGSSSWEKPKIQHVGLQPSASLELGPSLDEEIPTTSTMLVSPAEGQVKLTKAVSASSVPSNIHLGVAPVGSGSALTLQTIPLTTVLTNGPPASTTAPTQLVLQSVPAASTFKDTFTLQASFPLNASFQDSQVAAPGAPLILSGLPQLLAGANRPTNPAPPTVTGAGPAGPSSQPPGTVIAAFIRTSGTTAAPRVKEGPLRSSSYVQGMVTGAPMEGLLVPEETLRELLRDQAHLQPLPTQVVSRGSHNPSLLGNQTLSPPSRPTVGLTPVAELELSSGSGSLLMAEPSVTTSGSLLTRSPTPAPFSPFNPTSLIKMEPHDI
Chain of ETV6 (P41212 whole entry): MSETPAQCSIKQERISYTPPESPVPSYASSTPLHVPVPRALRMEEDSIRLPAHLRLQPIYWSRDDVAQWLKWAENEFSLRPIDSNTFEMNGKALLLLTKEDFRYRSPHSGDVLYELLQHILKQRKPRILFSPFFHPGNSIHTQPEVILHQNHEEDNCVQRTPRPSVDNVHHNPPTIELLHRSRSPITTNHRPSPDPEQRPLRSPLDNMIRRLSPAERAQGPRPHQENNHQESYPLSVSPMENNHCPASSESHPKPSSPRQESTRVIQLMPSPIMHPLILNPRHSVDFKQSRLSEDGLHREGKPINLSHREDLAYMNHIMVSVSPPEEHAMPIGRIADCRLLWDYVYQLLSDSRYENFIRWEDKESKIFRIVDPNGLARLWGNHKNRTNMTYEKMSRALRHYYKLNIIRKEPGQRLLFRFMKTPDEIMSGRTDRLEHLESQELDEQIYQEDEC

For ACGATA, the binding signal (FEV) was 1.12 fold enrichment (6-mer frequency, TF over GST control), the binding signal (ETV5) was 1.16 fold enrichment (6-mer frequency, TF over GST control) and the binding signal (HSF1) was 1.17 fold enrichment (6-mer frequency, TF over GST control). For the same sequence, the binding signal (SPIC) was 1.38 fold enrichment (6-mer frequency, TF over GST control), the binding signal (ELF4) was 1.22 fold enrichment (6-mer frequency, TF over GST control) and the binding signal (ELK4) was 1.18 fold enrichment (6-mer frequency, TF over GST control). For the same sequence, the binding signal (ETV2) was 1.22 fold enrichment (6-mer frequency, TF over GST control), the binding signal (ELF3) was 1.04 fold enrichment (6-mer frequency, TF over GST control) and the binding signal (CRX) was 1.26 fold enrichment (6-mer frequency, TF over GST control). For the same sequence, the binding signal (ETV1) was 1.15 fold enrichment (6-mer frequency, TF over GST control), the binding signal (ERF) was 1.2 fold enrichment (6-mer frequency, TF over GST control) and the binding signal (ETV3L) was 1.18 fold enrichment (6-mer frequency, TF over GST control). For the same sequence, the binding signal (ETS2) was 1.25 fold enrichment (6-mer frequency, TF over GST control), the binding signal (SPDEF) was 1.13 fold enrichment (6-mer frequency, TF over GST control) and the binding signal (ETV7) was 1.22 fold enrichment (6-mer frequency, TF over GST control). The binding signal (ELF5) was 1.09 fold enrichment (6-mer frequency, TF over GST control), the binding signal (ETV3) was 1.13 fold enrichment (6-mer frequency, TF over GST control) and the binding signal (ETV6) was 1.18 fold enrichment (6-mer frequency, TF over GST control).
